# Compounds with a hit are over-represented: about 4% of the library has one in this group of screens.
# Rv3671c protease: inhibits the M. tuberculosis serine protease Rv3671c; inhibition, % at 5.96 µM; 0.048% of 320,000 active; P9WHR9; AID 2606; in the data active means inhibition above about 38%;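 further: extracellular domain of Rv3671c used as enzyme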
# FBA Mtb inh: Mtb fructose-bisphosphate aldolase inhibition; purified M. tuberculosis FBA, fluorescence read-out; inhibition, % at 1 µM; 2.3% of 360,000 active; in the data active means inhibition above about 27%
# Target sequence (P9WQA3 whole entry, looked up): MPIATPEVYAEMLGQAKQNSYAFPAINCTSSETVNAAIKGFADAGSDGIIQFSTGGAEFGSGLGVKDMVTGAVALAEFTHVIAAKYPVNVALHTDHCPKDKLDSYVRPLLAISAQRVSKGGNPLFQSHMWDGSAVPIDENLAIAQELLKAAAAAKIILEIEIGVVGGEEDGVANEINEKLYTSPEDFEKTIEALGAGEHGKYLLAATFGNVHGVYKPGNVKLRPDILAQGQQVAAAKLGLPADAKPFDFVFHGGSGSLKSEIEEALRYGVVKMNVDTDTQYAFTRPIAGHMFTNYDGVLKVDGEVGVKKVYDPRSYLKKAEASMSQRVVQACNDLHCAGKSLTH
# Mtb UGM inh: inhibitors of M. tuberculosis UDP-galactopyranose mutase. P9WIQ1. purified UGM, fluorescence polarization probe displacement. inhibition, % at 10 µM. 0.06% of 320,000 active. AID 504406; in the data active means inhibition above about 10%, passing the limit was not always enough
# GDH-TPI counter: counter-screen for M. tuberculosis FBA inhibitors: GDH-TPI coupled enzymes; GDH-TPI coupled enzyme counterscreen, NADH absorbance; inhibition, % at 4.8 µM; 1.2% of 360,000 active; in the data active means inhibition above about 30%
# Mtb betalactam: beta-lactam sensitization of Mtb H37Rv | 0.27% of 330,000 active | M. tuberculosis H37Rv growth with meropenem, percent inhibition | inhibition, % at 25 µM;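 further: growth measured after seven days incubation then overnight dye step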
# RecA intein inh: blocks M. tuberculosis RecA intein splicing. AID 2221. cell-free RecA intein splicing, fluorescence. 0.75% of 290,000 active. inhibition, % (concentration not given with the values). P9WHJ3; in the data active means inhibition above about 30%
# GFP chromo cs: counter-screen: blocks GFP chromophore formation | shares compounds with RecA intein inh | cell-free GFP chromophore formation, fluorescence | EC50, µM | 83% of 2,100 active
# Numbers stand for hits; . = inactive; ? = inconclusive; / = no result given; + = active, no number. Unless noted, how the calls were made is not given here.
SMILES,Rv3671c protease,FBA Mtb inh,Mtb UGM inh,GDH-TPI counter,Mtb betalactam,RecA intein inh,GFP chromo cs
N#CC1(c2ccccc2)CCN(S(=O)(=O)c2ccc(OC(F)(F)F)cc2)CC1,.,.,.,.,.,.,/
CN(C)c1cc(NC(=O)CN2CCCC2)c2ccccc2n1,.,.,.,.,.,/,/
COc1cccc(-c2[nH]nc3c2C(c2ccc(C)o2)C(C#N)=C(N)O3)c1 (stereo unspecified),.,/,.,/,.,78,17
CC(=O)NCCn1c(SCc2ccccc2C)nc2ccccc2c1=O,.,.,.,.,?,32.0,.
Cc1ccccc1-c1nc(CN(C)C(C)c2ccon2)c(C)o1 (stereo unspecified),.,.,.,.,.,39,13
COc1ccc2c(c1)cc1c(=O)n(CC(=O)NCCCN3CCOCC3)nc(C)n12,.,.,.,.,.,.,/
CCc1nc(N2CCN(C(=O)CCl)CC2)c2c3c(sc2n1)CC(C)CC3 (stereo unspecified),.,.,.,.,.,87,2.6
Cc1c(C(=O)N2CCCC2)sc(NC(=O)c2ccccc2)c1C#N,.,.,.,.,.,.,/
Cc1ccc(-c2cc(C(=O)Nc3cc(C)on3)c3ccccc3n2)cc1,.,.,.,.,.,.,/
Nc1nc(-c2ccc(Br)cc2)c(S(=O)(=O)c2ccccc2)s1,.,.,.,.,.,80.6,.
C/C(CC(=O)Nc1ccccn1)=N\NC(=O)c1ccncc1,.,/,.,/,.,85,6.8
COc1ccc2[nH]c(CN3CCC(CO)(CCOc4ccccc4)CC3)c(C)c2c1,.,.,.,.,.,40,.
O=C(N/N=C\C=C\c1ccc2c(c1)OCO2)c1ccc(F)cc1,.,.,.,.,.,.,/
COc1ccc(OC)c(C2C(C#N)=C(N)Oc3c2c(C)nn3-c2ccc(C)cc2)c1 (stereo unspecified),.,.,.,.,.,43.8,29.4
Cc1oc(-c2ccccc2Cl)nc1CN(C)C(C)c1ccon1 (stereo unspecified),.,.,.,.,.,.,/
Cc1ccc(-n2nc(C)c3c2OC(N)=C(C#N)C3c2ccc(C)o2)cc1 (stereo unspecified),.,.,.,.,.,79.8,16.6
CC(=O)c1ccc(-c2cccc(-c3nc4ccccn4c3NC3CCCCC3)c2)cc1,.,.,.,.,.,32,0.38
CCN(C(=O)Cn1nc(C)c([N+](=O)[O-])c1C)c1c(N)n(Cc2ccccc2)c(=O)[nH]c1=O,.,.,.,.,.,.,/
CCN1C[C@@H]2[C@@H]3C(=O)N(Cc4ccccc4)C(=O)[C@@H]3[C@](C)(C1=O)N2C(=O)c1ccc(Cl)c(Cl)c1,/,.,/,.,/,/,/
COc1ccccc1-c1cc(C(F)(F)F)nc(S(=O)(=O)CCCC(=O)NCc2ccc(F)cc2)n1,.,.,.,.,.,47,7.7
COc1cc(OC)cc(C(=O)N/N=C(\C)CC(=O)Nc2ccccn2)c1,.,.,.,.,.,56,24
CC(=O)c1cc2c(cc1NC(=O)CN(C)S(=O)(=O)c1cccs1)OCO2,.,.,.,.,.,/,/
COC(=O)c1ccccc1OC(=O)c1ccc(Br)o1,.,.,.,.,.,38.4,.
CSc1nc(N)nc2c1ncn2CC(=O)N[C@H](C)c1cccc2ccccc12,.,.,.,.,.,/,/
O=C(O)c1ccccc1C(=O)Nc1ccc(-n2nc(C(F)(F)F)cc2C(F)(F)F)cc1,.,.,.,.,.,.,/
SMILES,Rv3671c protease,FBA Mtb inh,Mtb UGM inh,GDH-TPI counter,Mtb betalactam,RecA intein inh,GFP chromo cs
COc1cc(Cl)c(NC2=CC(=O)C(=O)c3ccccc32)c(OC)c1,.,.,.,.,.,/,/
CCc1cc(C(=O)c2ccc(C)cc2)c(NC(=O)CCl)s1,.,.,61,.,.,74,14
COc1ccc(CNC(=O)C(C)Sc2nc3ccccc3c(=O)n2CC2CCCO2)cc1 (stereo unspecified),.,.,.,.,.,/,/
Oc1ccc(N=Cc2ccc(-c3cccs3)s2)cc1,.,+,.,35,.,45,.
Cc1ccc(S(=O)(=O)N[C@H](C(=O)OCC(=O)NC(=O)C2CCCCC2)C(C)C)cc1,.,.,.,.,.,/,/
COc1cc(C(C(=O)NC2CCCCC2)N(CCN2CCOCC2)C(=O)C2COc3ccccc3O2)cc(OC)c1OC (stereo unspecified),.,.,.,.,.,47,.
COc1ccc(C2=NN(C(=O)/C=C/c3ccccc3)C(c3ccccc3)C2)c(OC(C)=O)c1 (stereo unspecified),.,.,.,.,.,36,.
O=C(CSc1n[nH]c(-c2ccc(Br)cc2)n1)N1CCOCC1,.,.,.,.,.,/,/
C=CCNC1=C(Cl)C(=O)c2ccccc2C1=O,.,.,.,.,?,34.5,18.6
Oc1ccc(N=Cc2ccc(OCc3ccccc3)cc2)cc1,.,.,.,.,.,46.3,.
Cn1c(/C=N/Nc2nc3ccccc3[nH]2)nc2ccccc21,.,.,.,.,.,.,/
COc1ccc2nc(NC(=O)CNS(=O)(=O)c3cccs3)sc2c1,.,.,.,.,.,.,/
CN1/C(=C/C(=O)c2nc(S(C)(=O)=O)ncc2Cl)C(C)(C)c2ccccc21,.,.,.,.,.,77.1,6.26
COc1ccc(N2C(=O)C(Cl)=C(Oc3cccc(OC)c3)C2=O)cc1,.,.,.,.,.,39,20
CS(=O)(=O)NN1C(=O)c2ccccc2NC1c1ccccc1F (stereo unspecified),.,.,.,.,.,.,/
C#CCOc1ccc(OC)cc1C(c1c(C)[nH][nH]c1=O)c1c(C)[nH][nH]c1=O,/,.,.,.,.,95,0.41
COc1ccc(CNC(=O)COC(=O)c2cccn2C)cc1,.,.,.,.,.,/,/
Cc1nc2ccccc2c2c1C(=O)N(C)C2=O,.,.,.,.,.,58.3,18.4
CCOc1ccc(C(c2c(C)[nH][nH]c2=O)c2c(C)[nH][nH]c2=O)cc1OC,.,.,.,.,.,94,0.44
COc1ccc(Nc2ccc(OC)cc2)cc1,.,.,.,.,.,51,.
COc1ccc(NC(=O)CSc2c3c(nc4cc(Cl)ccc24)CCCC3)cc1OC,.,.,.,.,.,.,29.1
CCCCn1cnc2c(SCc3ccccc3F)nc(N)nc21,/,.,/,.,/,/,/
Cc1ccc(N2CC(C(=O)Nc3nnc(SCC(=O)N4CCOCC4)s3)CC2=O)cc1 (stereo unspecified),.,.,.,.,.,.,/
COc1cc2c(cc1OC)C(c1c(Cl)cccc1Cl)=NCC2,/,.,/,/,/,/,/

# Assay outcomes (PubChem)
